Measured values as given in the supplement of paper PMC9694430.
Structures can show the parent of a compound that is named as a salt.

Legend:
Assay in all cases: thermal shift delta Tm vs DMSO control; higher = stronger stabilization (binding)
Settings in all cases: 12.5 µM; protein concentration 2 µM
LOC_OS04G57630-cb004 = tested on: LOC_OS04G57630-cb004
In short: (§1)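 The melting temperature shift given here is a triplicate mean, measured against protein that received only DMSO. Melting temperatures came from Boltzmann fits of differential scanning fluorimetry data on E. coli-expressed, purified rice kinase domain constructs. Each 19.5 μl well contained 2 μM kinase, 100 mM potassium phosphate pH 7.5, 150 mM NaCl, 10% glycerol, 5 × SYPRO Orange and compound in DMSO. Plates were scanned from 25°C to 95°C at 0.05°C/s.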

LOC_OS05G07850-cb002 = tested on: LOC_OS05G07850-cb002
In short: as §1

LOC_OS05G16824-cb004 = tested on: LOC_OS05G16824-cb004
In short: as §1

LOC_OS05G28520-cb001 = tested on: LOC_OS05G28520-cb001
In short: as §1

LOC_OS05G30820-cb001 = tested on: LOC_OS05G30820-cb001
In short: as §1

LOC_OS05G43570-cb004 = tested on: LOC_OS05G43570-cb004
In short: as §1

LOC_OS06G16330-cb003 = tested on: LOC_OS06G16330-cb003
LOC_OS06G16330-cb003, sequence (as listed by the source): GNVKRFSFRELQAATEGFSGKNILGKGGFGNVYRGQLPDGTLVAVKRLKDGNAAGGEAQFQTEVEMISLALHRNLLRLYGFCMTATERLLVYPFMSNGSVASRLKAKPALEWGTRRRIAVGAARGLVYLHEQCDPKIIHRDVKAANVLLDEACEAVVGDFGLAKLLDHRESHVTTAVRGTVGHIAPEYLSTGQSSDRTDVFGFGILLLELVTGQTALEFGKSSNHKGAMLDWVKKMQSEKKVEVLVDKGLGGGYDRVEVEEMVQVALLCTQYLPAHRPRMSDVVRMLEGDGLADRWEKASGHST
In short: as §1

LOC_OS06G22820-cb001 = tested on: T1, LOC_OS06G22820-cb001
T1 sequence (whole entry): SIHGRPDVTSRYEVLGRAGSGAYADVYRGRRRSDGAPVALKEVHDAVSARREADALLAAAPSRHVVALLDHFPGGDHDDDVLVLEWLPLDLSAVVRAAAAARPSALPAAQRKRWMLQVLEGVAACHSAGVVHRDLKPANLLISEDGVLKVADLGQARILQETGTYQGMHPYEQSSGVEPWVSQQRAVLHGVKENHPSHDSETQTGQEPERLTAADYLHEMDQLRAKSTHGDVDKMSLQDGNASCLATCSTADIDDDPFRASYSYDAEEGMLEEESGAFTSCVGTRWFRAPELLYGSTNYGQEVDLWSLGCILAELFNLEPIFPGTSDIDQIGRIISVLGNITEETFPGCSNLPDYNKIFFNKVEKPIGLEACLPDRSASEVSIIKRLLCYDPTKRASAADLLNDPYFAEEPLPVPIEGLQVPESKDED
In short: as §1

LOC_OS07G06570-cb004 = tested on: LOC_OS07G06570-cb004
In short: as §1

LOC_OS07G07230-cb001 = tested on: LOC_OS07G07230-cb001
In short: as §1

| SMILES | thermal shift delta Tm (LOC_OS04G57630-cb004) [°C] | thermal shift delta Tm (LOC_OS05G07850-cb002) [°C] | thermal shift delta Tm (LOC_OS05G16824-cb004) [°C] | thermal shift delta Tm (LOC_OS05G28520-cb001) [°C] | thermal shift delta Tm (LOC_OS05G30820-cb001) [°C] | thermal shift delta Tm (LOC_OS05G43570-cb004) [°C] | thermal shift delta Tm (LOC_OS06G16330-cb003) [°C] | thermal shift delta Tm (LOC_OS06G22820-cb001) [°C] | thermal shift delta Tm (LOC_OS07G06570-cb004) [°C] | thermal shift delta Tm (LOC_OS07G07230-cb001) [°C] |
| --- | --- | --- | --- | --- | --- | --- | --- | --- | --- | --- |
| COC(=O)c1ccc2c(c1)NC(=O)/C2=C(\Nc1ccc(N(C)C(=O)CN2CCN(C)CC2)cc1)c1ccccc1 [Nintedanib (BIBF 1120)] | 1.08 | 1.57 | 9.2 | 0.54 | 0.35 | 0.43 | 0.71 | 0.4 | 0.96 | 0.42 |
| O=C(O)c1ccc(-c2c[nH]c3ncc(-c4ccccc4)cc23)cc1C1CCCC1 | 3.53 | 6.21 | 4.46 | 1.1 | 0.74 | -0.07 | 10.4 | 0.29 | -3.29 | 0.05 |
| Cc1ccc(NC(=O)c2ccc(CN3CC[C@H](N(C)C)C3)c(C(F)(F)F)c2)cc1Nc1nccc(-c2cncnc2)n1 [Bafetinib (INNO-406)] | 0.08 | 0.37 | -2.81 | 1.08 | 0.77 | 0.5 | -0.31 | 0.4 | 1.66 | 0.62 |
| CN1CCN(Cc2ccc(NC(=O)Nc3ccc(Oc4ccnc(N)n4)cc3)cc2C(F)(F)F)CC1 | 6.19 | 11.9 | -5.04 | 0.9 | 0.74 | 1.72 | 5.38 | 0.66 | 0.91 | -1.04 |
| CC(C)[C@H](CO)Nc1nc(Nc2cccc(Cl)c2)c2ncn(C(C)C)c2n1 [Purvalanol A] | 1.65 | 4.54 | 10.1 | 1.68 | 2.51 | 0.79 | 2.99 | 0.25 | 0.14 | -0.31 |
| C[C@@H]1COC(Nc2ccc3ncnc(Nc4ccc(OCc5nccs5)c(Cl)c4)c3c2)=N1 [Varlitinib] | 1.38 | 3.96 | -3.4 | 0.54 | 0.94 | 0.53 | 1.46 | 0.8 | 0.43 | 0.26 |
| CC(C)(C)c1nc(-c2ccc(NC(=O)Nc3cccc(C(F)(F)F)c3)c3ccccc23)c2c(N)nccn12 [kira6] | 1.93 | 6.62 | 9.24 | 0.74 | 0.66 | 3.12 | 4.28 | 0.73 | 0.73 | 0.14 |
| Cc1ccc(CNc2ncnc3ccc(-c4ccc(CO)o4)cc23)o1 | 2.38 | 4.33 | -5.36 | -0.16 | 0.29 | 0.04 | 2.56 | 0.43 | 1.5 | 0.62 |
| Cn1ncc(Cl)c1-c1cc(C(=O)N[C@H](CN)Cc2ccc(F)c(F)c2)oc1Cl | 0.39 | 1.08 | 2.91 | 1.26 | 0.24 | 1.04 | 1.15 | 0.82 | -0.35 | -0.13 |
| COc1ccc2c(Oc3ccc(NC(=O)c4c(C)n(CC(C)(C)O)n(-c5ccccc5)c4=O)nc3)ccnc2c1 | 1.04 | 9.73 | -1.1 | 0.15 | 0.52 | 1.07 | 5.11 | 0.68 | 0.62 | -0.14 |
| O=C1c2ccc(Nc3ccc(F)cc3F)cc2CCc2ccc(OC[C@H](O)CO)cc21 [Skepinone-L] | -0.62 | 1.02 | -0.73 | 0.27 | 0.6 | 0.4 | -0.23 | 0.53 | 0.41 | -0.05 |
| Cc1ccc(NC(=O)c2ccc(CN3CCN(C)CC3)cc2)cc1Nc1nc(-c2cccnc2)cs1 [Masitinib (AB1010)] | -0.19 | 0.62 | -4.62 | 0.59 | 0.34 | 0.52 | -0.18 | 0.52 | 0.98 | 0.23 |
| CN(c1ccccc1CNc1nc(Nc2ccc3c(c2)CC(=O)N3)ncc1C(F)(F)F)S(C)(=O)=O | 3.74 | 11.3 | 11.6 | 2.32 | 4 | 0.97 | 7.19 | -0.04 | 1.23 | 0.27 |
| CCCS(=O)(=O)Nc1ccc(F)c(C(=O)c2c[nH]c3ncc(Cl)cc23)c1F | 0.51 | 5.57 | 2.36 | 1.71 | 0.75 | 0.29 | 1.64 | 0.42 | 0.7 | -0.02 |
| CCN(CC)CCNC(=O)c1c(C)[nH]c(/C=C2\C(=O)Nc3ccc(-c4csc(-c5ccccc5)n4)cc32)c1C [Amcasertib (BBI503)] | 2.36 | 10.8 | 12.7 | 2.76 | 0.34 | 0 | 6.16 | 0.72 | 1.73 | 0.75 |
| C=CC(=O)Nc1cccc(Nc2nc(Nc3ccc(OCCOC)cc3)ncc2F)c1 | 3.06 | 12.6 | 5.6 | 1.99 | 1.06 | 1.03 | 7.95 | 0.96 | 0.79 | 0.63 |
| COc1ccc(-c2nc(N3CCOCC3)c3sc(CN(C)c4ncc(C(=O)NO)cn4)cc3n2)cn1 | 0 | 0.02 | -1.81 | 0.86 | 0.56 | 0.42 | -0.08 | 0.84 | 0.56 | 0.26 |
| C[C@@H](NC(=O)c1ncnc(N)c1Cl)c1ncc(C(=O)Nc2cc(C(F)(F)F)c(Cl)cn2)s1 | 0.51 | 4.01 | -2.64 | 1.62 | 0.73 | 0.28 | 0.58 | 0.53 | 1.4 | 0.05 |
| CC#CC(=O)N1CC[C@@H](n2c(=O)n(-c3ccc(Oc4ccccc4)cc3)c3c(N)ncnc32)C1 [ONO-4059 (GS-4059) hydrochloride] | 0.32 | -0.32 | -5.29 | 0.56 | 0.41 | 0.2 | -0.41 | 0.35 | 0.52 | 0.73 |
